From the OligoGym collection

What follows are sequences tested against HEPH (assay: pooled miR-30 sensor sort-seq; sequence = guide strand). Conditions: shRNA.

Compared with TATGTCACTGTCCAGAGGCTGG, TTTCTGTGCACACATGTTCAGC is higher in sensor-assay potency score (higher = more potent): -1.3 for the first, -0.645 for the second.

Sequence TGATATAGTAGATTCTTGCAGC has a sensor-assay potency score (higher = more potent) of -0.0504.

These sequences were tested against HERC1 in the same assay as above. Conditions: shRNA.

Compared with TAACAGACACATCCTTTCGATA, TTCTCCAACCAGCTTAACCTTC is lower in sensor-assay potency score (higher = more potent): -0.966 for the first, -1.11 for the second.

First: TTTCTGTAGTGAACATAGCAGT
Second: TATTGTAACCCACTTCTGCGGT
The sensor-assay potency score (higher = more potent) of the first is lower: -0.617 for the first, -0.596 for the second.

Compared with TTCATAGGCATACTGCTCCTGA, TAGTTGTCCATGTCGATTGAGC is lower in sensor-assay potency score (higher = more potent): -0.419 for the first, -0.739 for the second.

First: TTGTCCATGTCGATTGAGCGGC
Second: TTCTGCACTAGTCACATTGGTC
The sensor-assay potency score (higher = more potent) of the first is lower: -0.831 for the first, -0.675 for the second.

Going from TATTCATGTAAAACTGTCCTTT to TTATGTTCTTATAACATCTATG, the sensor-assay potency score (higher = more potent) falls from -0.17 to -0.965.

Going from TAACAGAATGGACATCTGCTGA to TAGTGGTTGAGAAACATTCTAA, the sensor-assay potency score (higher = more potent) rises from -0.647 to -0.582.
